± gives the standard deviation of the averaged measurements.
Tests used:
Conditions in all cases: concentration: 10 µM; 24 h
[1] = test system: HCC1569; assay: cell number relative to DMSO (% of DMSO); higher = more cells (less growth inhibition / toxicity)
Summary of the method: (§1)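 Using 384-well plates with 800 cells per well in RPMI plus 10% FBS, HCC1569 and TDF cells were exposed to compounds at 10 µM, in triplicate, for 24 h at 37 °C. Imaging of six fields per well at ×10 followed H1.0 and DAPI staining. The reported quantity, H1.0 nuclear intensity or cell number, is a median of replicates given as percent of the plate control, and HCC1569 values were smoothed for positional effects.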

[2] = test system: TDF; assay: as above
Summary of the method: as §1

[3] = test system: TDF; assay: H1.0 immunofluorescence intensity relative to DMSO (% of DMSO); higher = stronger H1.0 induction, active = 120 or more
Summary of the method: as §1

[4] = test system: HCC1569; assay: H1.0 immunofluorescence intensity relative to DMSO (% of DMSO); higher = stronger H1.0 induction, active = 140 or more
Summary of the method: as §1
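Wherever H1.0 immunofluorescence intensity relative to DMSO is given: TDF is a line of transformed human dermal fibroblasts of mesenchymal origin.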
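Wherever cell number relative to DMSO is given: TDF denotes transformed human dermal fibroblasts of mesenchymal origin.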

Row | Compound | cell number [1] | cell number [2] | H1.0 immunofluorescence intensity [3] | H1.0 immunofluorescence intensity [4]
1 | O=c1cc(-c2cccc3c2Sc2ccccc2S3)oc(N2CCOCC2)c1 [ATM Kinase Inhibitor] | 89.5 | 109 | 98.4 (inactive) | 113 (inactive)
2 | CC1C=CC=CC=CC=CC=CC=CC=CC(OC2OC(C)C(O)C(N)C2O)CC2OC(O)(CC(O)CC(O)C(O)CCC(O)CC(O)CC(=O)OC(C)C(C)C1O)CC(O)C2C(=O)O (centres undefined) [Amphotericin B] | 97.4 | 89.9 | 105 (inactive) | 83.9 (inactive)
3 | OCCOc1ccc(/C(=C(/CCCl)c2ccccc2)c2ccccc2)cc1 [2-{4-[(1Z)-4-chloro-1,2-diphenyl-1-butenyl]phenoxy}ethanol] | 101 | 96.7 | 100 (inactive) | 96.6 (inactive)
4 | Cn1nc2c3c(cccc31)C(=O)c1ccccc1-2 [JNK Inhibitor,                    Negative Control] | 102 | 95.3 | 90.4 (inactive) | 136 (inactive)
5 | OC1CCN2Cc3ccccc3N=C12 (centres undefined) [Vasicine] | 102 | 105 | 98.7 (inactive) | 89.7 (inactive)
6 | CCCCCCCCC=CCCCCCCCCCCC(=O)O [12(Z) Heneicosenoic acid] | 103 | 98 | 95.5 (inactive) | 115 (inactive)
7 | CC(C)CCCC(C)C1CCC2C3CCC4=CC(N=O)CCC4(C)C3CCC12C [(20S)-cholest-4-en-3-one oxime] | 99.4 | 110 | 90.2 (inactive) | 101 (inactive)
8 | Cc1cc(N)c2ccccc2[n+]1CCCCCCCCCCCCCC[n+]1c(C)cc(N)c2ccccc21.[I-].[I-] [Dequalinium analog, C-14 linker] | 101 | 102 | 95.7 (inactive) | 100 (inactive)
9 | CN1Cc2c(N)cccc2C(c2ccccc2)C1.O=C(O)C=CC(=O)O (centres undefined) [Nomifensine maleate] | 102 | 104 | 89 (inactive) | 101 (inactive)
10 | CN1C(=O)CCC1c1cccnc1 (single isomer, unassigned; (-)) [(-)-Cotinine] | 102 ± 1.1 | 112 ± 5.4 | 93.5 (inactive) | 93 (inactive)
11 | C1CNCCN1.COc1cc(C(O)CO)ccc1O.COc1cc(C(O)CO)ccc1O (centres undefined) [MHPG piperazine] | 100 | 108 | 106 (inactive) | 93.6 (inactive)
12 | N[C@H](C(=O)O)c1cccc(O)c1 [(S)-3-Hydroxyphenylglycine] | 95.2 | 99.7 | 102 (inactive) | 100 (inactive)
13 | Oc1cc2c(c(Cl)c1O)CCNCC2c1ccccc1 (centres undefined) | 99.5 | 87.8 | 85.5 (inactive) | 105 (inactive)
14 | NC1CCN(O)C1=O (racemic) | 101 | 104 | 84.3 (inactive) | 82.9 (inactive)
15 | COc1ccc2cc(OCC3(C(=O)O)CN(C(=O)c4ccc(F)cc4)C3)ccc2c1 | 105 | 103 | 93.7 (inactive) | 95.8 (inactive)
16 | O=c1[nH]c2ccccc2n1CCN1CCN(c2cccc(C(F)(F)F)c2)CC1 | 103 | 111 | 95.8 (inactive) | 101 (inactive)
17 | Cl.Cl.Cl.NCCC1CCCC(CCN)N1 (centres undefined) [MDL 26,630 trihydrochloride] | 104 | 105 | 93.7 (inactive) | 85.3 (inactive)
18 | COCCOC(=O)C1=C(C)NC(C)=C(C(=O)OCC=Cc2ccccc2)C1c1cccc([N+](=O)[O-])c1 (centres undefined) [Cilnidipine] | 104 | 108 | 90.2 (inactive) | 111 (inactive)
19 | CC1(C(=O)O)CCC2(C)CCC3(C)C(=CC(=O)C4C5(C)CCC(O)C(C)(C)C5CCC43C)C2C1 (centres undefined) | 102 | 108 | 98.4 (inactive) | 84.4 (inactive)
20 | Nc1ncnc2c1nc(Br)n2C1OC2COP(=O)([O-])OC2C1O.[Na+] (centres undefined) [8-Bromo-cAMP sodium] | 104 | 110 | 95.5 (inactive) | 90.3 (inactive)
21 | C=CCc1ccc(O)c(-c2ccc(O)c(CC=C)c2)c1 [Honokiol] | 100 | 107 | 81 (inactive) | 101 (inactive)
22 | O=c1[nH]c(=O)n(C2CC(O)C(CO)O2)cc1I (centres undefined) [Idoxuridine] | 103 | 100 | 92.2 (inactive) | 121 (inactive)
23 | O=c1[nH]c2cc(Cl)ccc2c(O)c1-c1cccc(Oc2ccccc2)c1 | 108 | 94.2 | 91.7 (inactive) | 88.2 (inactive)
24 | NC/C=C\C(=O)O [cis-4-Aminocrotonic acid] | 105 | 100 | 98.3 (inactive) | 88.1 (inactive)
25 | Nc1ccc(N2C(=O)c3ccccc3C2=O)c(Cl)c1 [N-(4-Amino-2-chlorophenyl)phthalimide] | 103 | 107 | 94.3 (inactive) | 100 (inactive)
26 | Cn1c(=O)c2c(ncn2C)n(C)c1=O [Caffeine] | 102 ± 2.6 | 102 ± 7.9 | 96.1 (inactive) | 91.3 (inactive)

Row | Compound | cell number [1] | cell number [2] | H1.0 immunofluorescence intensity [3] | H1.0 immunofluorescence intensity [4]
27 | Cl.Cl.O=S(=O)(NCCNCC=Cc1ccc(Br)cc1)c1cccc2cnccc12 [H-89, Dihydrochloride] | 96.6 | 110 | 92.7 (inactive) | 129 (inactive)
28 | CC(Nc1nc(N2CCCC2)nc2ccccc12)c1ccccc1 (centres undefined) [N-(1-phenylethyl)-N-[2-(1-pyrrolidinyl)-4-quinazolinyl]amine] | 83.8 | 75.1 | 123 (active) | 120 (inactive)
29 | CN1CCN(C2=Nc3ccccc3Sc3ccc(Cl)cc32)CC1 [Clothiapine] | 103 | 88.9 | 94 (inactive) | 110 (inactive)
30 | N[C@@H](Cc1cc(I)c(Oc2cc(I)c(O)c(I)c2)c(I)c1)C(=O)O [L-thyroxine] | 103 | 89.5 | 97.6 (inactive) | 96.6 (inactive)
31 | C[N+](C)(C)CCO.[Cl-] [2-hydroxy-N,N,N-trimethylethanaminium chloride] | 101 | 107 | 94.9 (inactive) | 99.5 (inactive)
32 | Cn1cnc2cc3c(Nc4cccc(Br)c4)ncnc3cc21 | 92.4 | 114 | 79.6 (inactive) | 117 (inactive)
33 | O=NN(CCCl)C(=O)NC1CCCCC1 [Lomustine] | 104 | 85 | 102 (inactive) | 99.7 (inactive)
34 | CCCCCCC=CCCCCCCCCCC(=O)O [11(E)-Octadecenoic acid] | 101 | 99.5 | 105 (inactive) | 103 (inactive)
35 | CC12CCC3c4ccc(O)cc4CCC3C1CCC2=O (centres undefined) [Estrone] | 102 ± 4.7 | 99.9 ± 9.3 | 96.7 (inactive) | 101 (inactive)
36 | CCCCCCCCCCCCCCCCCCC(=O)O [Nonadecanoic acid] | 96.7 | 102 | 101 (inactive) | 98 (inactive)
37 | NC(=O)c1cccc(-c2cccc(OC(=O)NC3CCCCC3)c2)c1 | 97.3 | 97.5 | 105 (inactive) | 124 (inactive)
38 | O=C(O)CCC(C(=O)O)N1C(=O)c2ccccc2C1=O [L-Glutamic acid, N-phthaloyl-] | 101 | 110 | 91.4 (inactive) | 105 (inactive)
39 | O=C(O)c1ccccc1Nc1cccc(C(F)(F)F)c1 [Flufenamic acid] | 103 | 105 | 91.9 (inactive) | 106 (inactive)
40 | COc1ccc(-c2cc(=O)c3ccc(O)cc3o2)cc1 [Pratol] | 98.5 | 87.4 | 94 (inactive) | 105 (inactive)
41 | CCCCC(C)(O)CC=CC1C(O)CC(=O)C1CCCCCCC(=O)OC (centres undefined) [Misoprostol] | 106 | 107 | 93.2 (inactive) | 108 (inactive)
42 | NC(=O)c1noc([C@H](CCCC2CCCCC2)CC(=O)NO)n1 | 73.8 | 95.6 | 99.6 (inactive) | 109 (inactive)
43 | Cc1cnc(NC(=O)C2=C(O)c3ccccc3S(=O)(=O)N2C)s1 [Meloxicam] | 103 | 105 | 96.1 (inactive) | 104 (inactive)
44 | NC(N)=NC(N)=Nc1ccccc1 [1-Phenylbiguanide] | 105 | 114 | 89.2 (inactive) | 84.1 (inactive)
45 | CCCCCCCCC=CCCCCCCCC(N)=O [9,10-Octadecenoamide] | 98.5 | 103 | 94.7 (inactive) | 102 (inactive)
46 | CCCCCCCCCCCC(CC1OC(=O)C1CCCCCC)OC(=O)C(CC(C)C)NC=O (centres undefined) [Tetrahydrolipistatin] | 100 | 99.2 | 99.2 (inactive) | 90.5 (inactive)
47 | CCCCCCCC/C=C\CCCCCCCC(=O)NCC(=O)O [[(9Z)-9-octadecenoylamino]acetic acid] | 99.2 | 100 | 96.9 (inactive) | 100 (inactive)
48 | CCCCCC=CCC=CC=CC=CC(SCC(N)C(=O)O)C(O)CCCC(=O)O (centres undefined) [Leukotriene E4] | 103 | 101 | 92.6 (inactive) | 102 (inactive)
49 | CNCCNS(=O)(=O)c1cccc2cnccc12.Cl.Cl [H-8 dihydrochloride] | 105 | 101 | 91.8 (inactive) | 77.5 (inactive)
50 | CNC1CC2OC(C)(C1OC)n1c3ccccc3c3c4c(c5c6ccccc6n2c5c31)C(=O)NC4O (centres undefined) | 20.4 | 8.22 | 139 (active) | 121 (inactive)
51 | C=CC1CN2CCC1CC2C(O)c1ccnc2ccc(OC)cc12.C=CC1CN2CCC1CC2C(O)c1ccnc2ccc(OC)cc12.O=S(=O)(O)O (centres undefined) [Quinine sulfate] | 102 | 97.8 | 92.8 (inactive) | 100 (inactive)

Reference: the supplement of paper PMC7156485
